The target of experiment [1] is Oxysterols receptor LXR-alpha (Homo sapiens) (UniProt Q13133). Put plainly: ATG_LXRa_TRANS: Attagene TRANS-FACTORIAL HepG2 Assay for human Liver X Receptor alpha (LXRa) (AID 2282980). To be noted: HepG2 Attagene TRANS reporter, LXRa transactivation. An outline of the steps: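 Chemical-induced reporter mRNA measured by RT-PCR with fluorescent labelling and capillary electrophoresis after 24 h dosing of transiently transfected HepG2 cells expressing exogenous NR-Gal4 chimeras; increases scored against DMSO baseline.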

Experiment [2] can be described thus: ATG_M_32_TRANS: Attagene TRANS-FACTORIAL HepG2 Assay for M32 Transcription Factor (Internal Marker) (AID 2282984).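 Note: transcript level of a background control reporter unit measured by RT-PCR and capillary electrophoresis.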 To be noted: HepG2 Attagene TRANS M32 internal marker reporter. An outline of the steps: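 Capillary electrophoresis of 6-FAM-labelled reporter fragments gives the signal; data fitted for gain over DMSO negative control. Source: HepG2 cells bearing transient multiple reporter transcription units, 24 h exposure.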

The target of experiment [3] is Nuclear receptor subfamily 4 group A member 2 (Homo sapiens) (UniProt P43354). The experiment in a line: ATG_NURR1_TRANS: Attagene TRANS-FACTORIAL HepG2 Assay for human Nuclear Receptor Related Protein 1 (NURR1) (AID 2282985). Conditions: HepG2 Attagene TRANS reporter, mRNA readout. In a few lines: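 HepG2 / transient MRTU transfection / 24 h compound exposure / RT-PCR + CE fluorescence of reporter mRNA / gain-of-signal vs DMSO.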

Experiment [4] deals with Nuclear respiratory factor 1 (Homo sapiens) (UniProt Q16656). The experiment in a line: ATG_NRF1_CIS: Attagene CIS-FACTORIAL HepG2 Assay for human Nuclear Respiratory Factor 1 (NRF1) Orphan Gene (AID 2282987; active = hit-call score of the fitted dose curve at least 0.9, where 1 is the maximum; inactive = score below 0.9). Conditions: HepG2 NRF1 cis-element reporter, Attagene multiplex; actives raise or lower the signal. An outline of the steps:
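HepG2 cells transiently transfected with multiple cis-regulated reporter units, exposed 24 h. Reporter mRNAs measured by RT-PCR, fluorescent labelling, HpaI digestion and capillary electrophoresis; bidirectional fitting against DMSO.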

A short description of experiment [5]: ATG_NFI_CIS: Attagene CIS-FACTORIAL HepG2 Assay for human Nuclear Factor I (NFI) (AID 2282989; active = hit-call score of the fitted dose curve at least 0.9, where 1 is the maximum; inactive = score below 0.9). Conditions: HepG2 cis-regulatory reporter, NFI response element transcription; actives raise or lower the signal. An outline of the steps: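 After transient transfection of HepG2 with cis-promoter reporter constructs and 24 h dosing, RNA is reverse-transcribed, amplified, 6-FAM end-labelled and HpaI-digested before capillary analysis. Bidirectional curve fitting against DMSO.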

The target of experiment [6] is Oxysterols receptor LXR-beta (Homo sapiens) (UniProt P55055). The experiment in a line: ATG_LXRb_TRANS: Attagene TRANS-FACTORIAL HepG2 Assay for human Liver X Receptor beta (LXRb) (AID 2282981). Conditions: HepG2 Attagene TRANS GAL4-LXRb reporter, mRNA. An outline of the steps: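 Gain-of-signal mRNA reporter endpoint, DMSO as negative control. Transiently transfected HepG2 cells carrying the NR-Gal4 chimera and GAL4-UAS reporter units were treated 24 h; transcripts quantified by RT-PCR and capillary electrophoresis fluorescence.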

Experiment [7] is described as follows: ATG_M_06_TRANS: Attagene TRANS-FACTORIAL HepG2 Assay for M06 Transcription Factor (Internal Marker) (AID 2282983). Conditions: HepG2 Attagene TRANS M06 internal marker reporter. In a few lines:
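Cells: HepG2, transient multi-reporter transfection. Exposure: 24 h. Detection: RT-PCR, 6-FAM labelling, HpaI digestion (2 h, 37 °C), capillary electrophoresis. Baseline: DMSO.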

Experiment [8] concerns the target Transcriptional activator Myb (Homo sapiens) (UniProt P10242). Put plainly: ATG_Myb_CIS: Attagene CIS-FACTORIAL HepG2 Assay for human Myeloblastosis (Myb) Proto-Oncogene Transcription Factor (AID 2282986; active = hit-call score of the fitted dose curve at least 0.9, where 1 is the maximum; inactive = score below 0.9). Conditions: HepG2 Attagene CIS-FACTORIAL Myb reporter transcription; actives raise or lower the signal. In a few lines:
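Transiently transfected HepG2 cells carrying a multiplexed cis-promoter reporter set report endogenous Myb activity after 24 h compound exposure. Reporter mRNA is read by RT-PCR with capillary electrophoresis of fluorescent products, fitted bidirectionally against DMSO.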

Structures are written as SMILES. Records with an inconclusive call do not appear. The source made the active and inactive calls. Rule for the calls, unless noted: active = hit-call score of the fitted dose curve at least 0.9, where 1 is the maximum; inconclusive = response in the unintended direction; inactive = score below 0.9.

Chain of Transcriptional activator Myb (Homo sapiens) (P10242 whole entry, looked up): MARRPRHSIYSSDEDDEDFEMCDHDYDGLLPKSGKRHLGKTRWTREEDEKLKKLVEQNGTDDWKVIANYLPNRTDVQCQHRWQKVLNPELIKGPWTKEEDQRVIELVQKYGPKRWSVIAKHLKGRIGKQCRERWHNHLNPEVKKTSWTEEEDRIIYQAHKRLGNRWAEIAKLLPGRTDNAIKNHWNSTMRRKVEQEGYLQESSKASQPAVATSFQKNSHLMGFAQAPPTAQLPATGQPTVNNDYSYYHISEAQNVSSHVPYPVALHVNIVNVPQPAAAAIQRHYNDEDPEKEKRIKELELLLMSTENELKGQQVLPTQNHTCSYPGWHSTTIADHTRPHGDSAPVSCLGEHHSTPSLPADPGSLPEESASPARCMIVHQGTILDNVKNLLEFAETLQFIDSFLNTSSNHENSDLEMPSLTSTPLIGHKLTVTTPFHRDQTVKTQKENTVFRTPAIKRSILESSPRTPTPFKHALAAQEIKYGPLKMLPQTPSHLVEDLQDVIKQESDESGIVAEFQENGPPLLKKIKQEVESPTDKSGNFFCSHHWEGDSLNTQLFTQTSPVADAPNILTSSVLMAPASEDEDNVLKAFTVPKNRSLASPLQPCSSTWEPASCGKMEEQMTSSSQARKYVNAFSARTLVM
Chain of Nuclear receptor subfamily 4 group A member 2 (Homo sapiens) (P43354 whole entry, looked up): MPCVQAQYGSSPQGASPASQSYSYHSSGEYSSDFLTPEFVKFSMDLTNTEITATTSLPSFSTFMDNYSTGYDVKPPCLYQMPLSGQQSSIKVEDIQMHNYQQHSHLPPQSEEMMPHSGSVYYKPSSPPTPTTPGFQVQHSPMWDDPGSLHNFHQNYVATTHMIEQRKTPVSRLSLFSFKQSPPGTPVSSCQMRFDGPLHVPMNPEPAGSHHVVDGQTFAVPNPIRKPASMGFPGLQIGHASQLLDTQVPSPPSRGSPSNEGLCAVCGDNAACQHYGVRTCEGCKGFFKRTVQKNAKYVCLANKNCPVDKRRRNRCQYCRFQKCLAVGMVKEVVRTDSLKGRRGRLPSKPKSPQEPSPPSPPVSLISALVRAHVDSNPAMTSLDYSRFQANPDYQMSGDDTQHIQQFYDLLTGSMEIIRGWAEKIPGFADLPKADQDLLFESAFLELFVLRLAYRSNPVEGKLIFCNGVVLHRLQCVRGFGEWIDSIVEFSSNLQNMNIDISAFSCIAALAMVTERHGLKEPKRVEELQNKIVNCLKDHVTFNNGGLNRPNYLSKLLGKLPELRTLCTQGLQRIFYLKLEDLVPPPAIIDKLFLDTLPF
Chain of Nuclear respiratory factor 1 (Homo sapiens) (Q16656 whole entry, looked up): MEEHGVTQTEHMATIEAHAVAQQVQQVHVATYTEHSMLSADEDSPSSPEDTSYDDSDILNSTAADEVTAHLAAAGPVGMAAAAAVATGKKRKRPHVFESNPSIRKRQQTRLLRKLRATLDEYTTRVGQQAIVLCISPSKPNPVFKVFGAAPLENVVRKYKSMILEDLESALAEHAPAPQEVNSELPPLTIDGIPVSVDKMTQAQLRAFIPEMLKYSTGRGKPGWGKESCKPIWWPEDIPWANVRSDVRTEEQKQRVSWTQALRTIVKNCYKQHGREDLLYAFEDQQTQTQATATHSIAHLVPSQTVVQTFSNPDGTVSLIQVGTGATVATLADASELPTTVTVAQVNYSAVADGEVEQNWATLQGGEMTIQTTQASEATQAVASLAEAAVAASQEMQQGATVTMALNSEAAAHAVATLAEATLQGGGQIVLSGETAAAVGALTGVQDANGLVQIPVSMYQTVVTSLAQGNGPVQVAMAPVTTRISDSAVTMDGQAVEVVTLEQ
Chain of Oxysterols receptor LXR-beta (Homo sapiens) (P55055 whole entry, looked up, the tested form may be a part): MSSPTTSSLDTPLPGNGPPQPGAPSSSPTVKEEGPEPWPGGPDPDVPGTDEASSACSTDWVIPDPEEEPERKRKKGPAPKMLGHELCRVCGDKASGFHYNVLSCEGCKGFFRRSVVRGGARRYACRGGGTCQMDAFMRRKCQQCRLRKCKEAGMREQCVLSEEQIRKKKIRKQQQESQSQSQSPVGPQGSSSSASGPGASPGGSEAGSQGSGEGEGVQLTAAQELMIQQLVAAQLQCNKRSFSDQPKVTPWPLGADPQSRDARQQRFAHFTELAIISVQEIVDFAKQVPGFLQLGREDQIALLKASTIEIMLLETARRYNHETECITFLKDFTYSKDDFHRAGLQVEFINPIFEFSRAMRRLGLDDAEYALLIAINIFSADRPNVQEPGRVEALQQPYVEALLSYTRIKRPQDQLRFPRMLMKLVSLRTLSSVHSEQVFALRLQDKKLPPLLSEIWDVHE
Chain of Oxysterols receptor LXR-alpha (Homo sapiens) (Q13133 whole entry, looked up, the tested form may be a part): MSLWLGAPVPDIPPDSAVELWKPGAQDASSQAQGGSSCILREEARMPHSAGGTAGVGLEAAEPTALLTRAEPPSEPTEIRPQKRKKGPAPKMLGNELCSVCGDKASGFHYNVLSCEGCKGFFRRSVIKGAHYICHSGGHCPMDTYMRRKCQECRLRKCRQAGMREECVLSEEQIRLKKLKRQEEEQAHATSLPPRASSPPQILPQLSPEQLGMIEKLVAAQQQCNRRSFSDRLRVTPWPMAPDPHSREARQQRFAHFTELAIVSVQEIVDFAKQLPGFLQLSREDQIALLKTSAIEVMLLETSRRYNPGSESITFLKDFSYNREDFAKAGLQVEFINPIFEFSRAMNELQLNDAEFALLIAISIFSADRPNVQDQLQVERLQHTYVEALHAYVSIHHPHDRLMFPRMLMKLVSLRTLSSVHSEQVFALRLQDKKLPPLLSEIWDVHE

`Cc1ccc(S(=O)(=O)O)cc1C`: the compound was classed as inactive in experiment [1], in experiment [2], in experiment [3], in experiment [4] and in experiment [5].
As to `CC[C@H]1OC(=O)[C@H](C)[C@@H](O[C@H]2C[C@@](C)(OC)[C@@H](O)[C@H](C)O2)[C@H](C)[C@@H](O[C@@H]2O[C@H](C)C[C@H](N(C)C)[C@H]2O)[C@](C)(O)C[C@@H](C)C(=O)[C@H](C)[C@@H](O)[C@]1(C)O`, the call in experiment [6], in experiment [7], in experiment [2], in experiment [4] and in experiment [5] was inactive.
For `CC(=O)OC[C@H]1O[C@@](COC(C)=O)(O[C@H]2O[C@H](COC(C)=O)[C@@H](OC(C)=O)[C@H](OC(C)=O)[C@H]2OC(C)=O)[C@@H](OC(C)=O)[C@@H]1OC(C)=O`, the result in experiment [6], in experiment [7], in experiment [2], in experiment [4] and in experiment [5] was inactive.
On to `CC(=O)OCCC(C)C`, for which the compound was classed as inactive in experiment [6], in experiment [7], in experiment [3], in experiment [8], in experiment [4] and in experiment [5].
For the compound `CC(C)CCCCCCOC(=O)c1ccc(C(=O)OCCCCCCC(C)C)c(C(=O)OCCCCCCC(C)C)c1`, the call in experiment [7], in experiment [4] and in experiment [5] was inactive.
Consider `Clc1nc(Cl)c(Cl)c(Cl)c1Cl`, for which the outcome in experiment [7], in experiment [2], in experiment [3], in experiment [4] and in experiment [5] was inactive.
As for `CCOC(=O)CC(CC(=O)OCC)(OC(C)=O)C(=O)OCC`, the compound was called inactive in experiment [1], in experiment [2], in experiment [3], in experiment [8], in experiment [4] and in experiment [5].
Usually AC50 stands for the concentration at which the activity in the assay is half-maximal. Regarding `CCN(C(=O)c1cc(C)cc(OC[C@H](C)Nc2ccncc2)c1)C(C)C`, in experiment [1], the AC50 was 0.486 µM (active). Besides, the compound was called inactive in experiment [7], in experiment [2], in experiment [3], in experiment [8], in experiment [4] and in experiment [5].
For the compound `C[C@](N)(Cc1ccc(O)c(O)c1)C(=O)O`, the result in experiment [7], in experiment [3], in experiment [8], in experiment [4] and in experiment [5] was inactive.
Turning to `CC(C)CCO`, the call in experiment [6], in experiment [7], in experiment [2], in experiment [8], in experiment [4] and in experiment [5] was inactive.
Regarding `Nc1ccc(Nc2ccccc2)cc1`, the call in experiment [6], in experiment [3], in experiment [4] and in experiment [5] was inactive.
Turning to `CCOCCOCCOCCO`, the compound was classed as inactive in experiment [6], in experiment [3], in experiment [4] and in experiment [5].
Turning to `CCCCCCCCCCCCc1ccccc1`, the compound was classed as inactive in experiment [1], in experiment [7], in experiment [2], in experiment [4] and in experiment [5].
For the compound `O=C1OC(=O)C2C3C=CC(C3)C12` (stereo not drawn), the compound was called inactive in experiment [1], in experiment [2], in experiment [8], in experiment [4] and in experiment [5].
With `C=CCCCCCCCCC(=O)O`, the compound was called inactive in experiment [1], in experiment [6], in experiment [2], in experiment [3], in experiment [4] and in experiment [5].
Regarding `C=CC(=C)CCC=C(C)C`, the compound was called inactive in experiment [6], in experiment [7], in experiment [2], in experiment [3], in experiment [8] and in experiment [4]. Besides, in experiment [5], the outcome was inactive.
With `CCn1nc(Cc2ccccc2)cc1C1CCN(C[C@H]2C[C@H](N(C)[C@@H](C(=O)O)C(C)C)C[C@@H]2c2cccc(F)c2)CC1`, the call in experiment [4] and in experiment [5] was inactive.
As for `CC(C)=CCCC(C)CCO` (stereo not drawn), the compound was classed as inactive in experiment [7], in experiment [2], in experiment [8], in experiment [4] and in experiment [5].
On to `O=C(NS(=O)(=O)/C=C/c1ccccc1)c1ccc(F)cc1Cl`, for which the call in experiment [1], in experiment [2], in experiment [3], in experiment [8], in experiment [4] and in experiment [5] was inactive.
In the case of `CCNc1ccccc1`, the call in experiment [7], in experiment [3], in experiment [4] and in experiment [5] was inactive.
For the compound `Cn1c(=O)c2c(ncn2C)n(C)c1=O`, the result in experiment [2], in experiment [3], in experiment [4] and in experiment [5] was inactive.
Turning to `O=P(OC(CCl)CCl)(OC(CCl)CCl)OC(CCl)CCl`, the outcome in experiment [1], in experiment [7], in experiment [2] and in experiment [4] was inactive. Also, the results for the concentration at half-maximal activity (AC50) in experiment [3], in experiment [8] and in experiment [5] were 32 µM (active), 144 µM (active) and 187 µM (active), respectively.
Turning to `CNS(=O)(=O)c1cc(C(=O)N2CCC(CCN3C4CCC3CC(n3c(C)nc5ccccc53)C4)(c3cccc(F)c3)CC2)c(Cl)cc1F` (stereo not drawn), the outcome in experiment [7], in experiment [2], in experiment [3], in experiment [8], in experiment [4] and in experiment [5] was inactive.
Turning to `On1ccccc1=S`, the call in experiment [7], in experiment [2], in experiment [8], in experiment [4] and in experiment [5] was inactive.
As to `O=C(OC[C@H]1O[C@@H](OC(=O)c2cc(O)c(O)c(OC(=O)c3cc(O)c(O)c(O)c3)c2)[C@H](OC(=O)c2cc(O)c(O)c(OC(=O)c3cc(O)c(O)c(O)c3)c2)[C@@H](OC(=O)c2cc(O)c(O)c(OC(=O)c3cc(O)c(O)c(O)c3)c2)[C@@H]1OC(=O)c1cc(O)c(O)c(OC(=O)c2cc(O)c(O)c(O)c2)c1)c1cc(O)c(O)c(OC(=O)c2cc(O)c(O)c(O)c2)c1`, the call in experiment [1], in experiment [6], in experiment [7], in experiment [4] and in experiment [5] was inactive.

The record behind these values is PubChem BioAssay (EPA / NIEHS).
